Holding throughout (set-up): scale not given: direction of the effect not stated beside the values
The target of test [1] is Protein translocase subunit SecA (Escherichia coli (strain K12)) (UniProt P10408). Kind of test: Assay to Identify E. coli SecA ATPase Inhibitors. In kind it is functional. Particulars: 30 µM.
Test [2] addresses T1, Ubiquitin-activating enzyme e1, putative (Leishmania donovani (strain BPK282A1)) (UniProt E9BSI1).
T1 sequence (whole entry): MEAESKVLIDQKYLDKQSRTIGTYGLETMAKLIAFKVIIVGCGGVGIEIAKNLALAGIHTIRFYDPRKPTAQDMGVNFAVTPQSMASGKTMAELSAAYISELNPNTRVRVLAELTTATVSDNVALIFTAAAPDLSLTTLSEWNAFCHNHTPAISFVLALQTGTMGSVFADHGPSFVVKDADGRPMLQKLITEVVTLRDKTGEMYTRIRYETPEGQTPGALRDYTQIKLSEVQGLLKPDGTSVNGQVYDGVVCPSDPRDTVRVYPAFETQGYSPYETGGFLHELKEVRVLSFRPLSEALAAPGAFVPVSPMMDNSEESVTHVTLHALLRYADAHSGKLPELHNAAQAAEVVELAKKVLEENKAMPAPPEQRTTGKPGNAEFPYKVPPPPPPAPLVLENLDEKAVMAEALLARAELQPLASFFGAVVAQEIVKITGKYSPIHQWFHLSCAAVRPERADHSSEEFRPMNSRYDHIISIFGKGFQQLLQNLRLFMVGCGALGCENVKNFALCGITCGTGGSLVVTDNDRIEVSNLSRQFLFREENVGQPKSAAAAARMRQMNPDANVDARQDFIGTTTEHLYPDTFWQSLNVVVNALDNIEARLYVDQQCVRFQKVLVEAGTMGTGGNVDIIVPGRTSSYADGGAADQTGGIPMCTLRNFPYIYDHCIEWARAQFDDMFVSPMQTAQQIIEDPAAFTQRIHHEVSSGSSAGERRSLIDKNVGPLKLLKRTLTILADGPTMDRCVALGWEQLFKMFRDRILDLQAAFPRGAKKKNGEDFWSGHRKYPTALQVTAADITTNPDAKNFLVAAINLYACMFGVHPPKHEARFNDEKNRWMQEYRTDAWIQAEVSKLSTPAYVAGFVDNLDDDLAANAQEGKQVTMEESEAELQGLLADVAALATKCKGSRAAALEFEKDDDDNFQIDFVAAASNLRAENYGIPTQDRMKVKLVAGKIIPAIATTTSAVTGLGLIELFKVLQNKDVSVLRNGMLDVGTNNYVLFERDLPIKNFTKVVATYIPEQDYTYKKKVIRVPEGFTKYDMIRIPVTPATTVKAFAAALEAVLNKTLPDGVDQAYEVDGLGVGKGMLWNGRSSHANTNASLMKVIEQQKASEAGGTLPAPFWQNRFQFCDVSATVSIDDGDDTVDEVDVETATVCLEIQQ
Description: Leishmania donovani Ubiquitin Activating Enzyme (LdE1). In kind it is functional. Particulars: 30 µM.

The target in test [3] is Sialic acid-binding Ig-like lectin 9 (Homo sapiens) (UniProt Q9Y336). Kind of test: Hs-Siglec9 ALPHAscreen SOP 20170721. The conditions noted are these: 10 µM.
Chain of Sialic acid-binding Ig-like lectin 9 (Homo sapiens) (Q9Y336 whole entry): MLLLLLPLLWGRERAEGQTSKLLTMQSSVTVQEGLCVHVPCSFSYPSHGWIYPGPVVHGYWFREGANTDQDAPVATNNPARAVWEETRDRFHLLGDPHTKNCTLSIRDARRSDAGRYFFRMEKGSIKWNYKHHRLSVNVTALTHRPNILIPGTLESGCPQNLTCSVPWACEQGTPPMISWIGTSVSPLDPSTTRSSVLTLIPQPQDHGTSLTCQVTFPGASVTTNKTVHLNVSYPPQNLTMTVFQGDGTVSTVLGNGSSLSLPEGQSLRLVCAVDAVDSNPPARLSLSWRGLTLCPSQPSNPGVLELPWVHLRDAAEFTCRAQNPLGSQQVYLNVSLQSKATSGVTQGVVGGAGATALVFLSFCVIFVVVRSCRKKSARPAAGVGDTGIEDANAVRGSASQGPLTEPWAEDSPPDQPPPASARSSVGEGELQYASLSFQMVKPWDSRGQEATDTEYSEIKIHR
A further test relates to Trypanosoma cruzi. Description: Trypanosoma cruzi phosphomannomutase and mannose-1-phosphate guanylyltransferase assay. In kind it is functional. The conditions noted are these: 10 µM.
In test [4] the target is T2, Arginase-2, mitochondrial (Homo sapiens) (UniProt P78540).
T2 sequence (whole entry): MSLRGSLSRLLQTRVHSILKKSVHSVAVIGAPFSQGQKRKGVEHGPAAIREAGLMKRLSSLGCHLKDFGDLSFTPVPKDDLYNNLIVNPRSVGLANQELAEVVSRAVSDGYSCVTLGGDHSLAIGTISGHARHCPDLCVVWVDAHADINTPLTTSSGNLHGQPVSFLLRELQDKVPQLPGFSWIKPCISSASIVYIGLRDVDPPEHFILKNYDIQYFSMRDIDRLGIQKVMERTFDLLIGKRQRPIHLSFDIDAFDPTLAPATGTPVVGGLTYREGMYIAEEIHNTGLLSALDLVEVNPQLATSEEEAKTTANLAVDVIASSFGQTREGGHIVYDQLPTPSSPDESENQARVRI
Kind of test: in vitro enzyme assay to detect the production of urea directly proportional to the activity of Arginase II. Further: in the data most compounds retested in dose-response had high values. In kind it is functional. The conditions noted are these: 33.3 µM.

Test [5] has as its target T3, Proteasome subunit beta (Trypanosoma cruzi) (UniProt O96673).
T3 sequence (whole entry): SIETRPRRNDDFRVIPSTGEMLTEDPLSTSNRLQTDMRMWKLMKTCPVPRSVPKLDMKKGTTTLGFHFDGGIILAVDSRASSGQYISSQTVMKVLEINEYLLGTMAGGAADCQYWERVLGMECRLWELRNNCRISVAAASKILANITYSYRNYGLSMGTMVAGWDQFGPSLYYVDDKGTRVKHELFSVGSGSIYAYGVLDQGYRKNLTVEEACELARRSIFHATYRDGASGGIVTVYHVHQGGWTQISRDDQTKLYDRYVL
Kind of test: Trypanosoma cruzi proteasome chymotrypsin-like activity (TcProtChymo) assay. Further: in the data most compounds retested in dose-response had high values. In kind it is functional. Particulars: 9.37 µM.

The species entered for a further test is Homo sapiens. Description: To identify inhibition of the IFN signalling (Jak-Stat) pathway via expression of an eGFP reporter gene under the control of an IFN-stimulated response element (ISRE) containing MxA promoter. In kind it is functional. The conditions noted are these: 30 µM. In general terms: A reporter such as luciferase makes a cellular process visible.

Test [6] concerns the target T4, Tyrosyl-tRNA synthetase, putative (Trypanosoma cruzi (strain CL Brener)) (UniProt Q4DSP6).
T4 sequence (whole entry): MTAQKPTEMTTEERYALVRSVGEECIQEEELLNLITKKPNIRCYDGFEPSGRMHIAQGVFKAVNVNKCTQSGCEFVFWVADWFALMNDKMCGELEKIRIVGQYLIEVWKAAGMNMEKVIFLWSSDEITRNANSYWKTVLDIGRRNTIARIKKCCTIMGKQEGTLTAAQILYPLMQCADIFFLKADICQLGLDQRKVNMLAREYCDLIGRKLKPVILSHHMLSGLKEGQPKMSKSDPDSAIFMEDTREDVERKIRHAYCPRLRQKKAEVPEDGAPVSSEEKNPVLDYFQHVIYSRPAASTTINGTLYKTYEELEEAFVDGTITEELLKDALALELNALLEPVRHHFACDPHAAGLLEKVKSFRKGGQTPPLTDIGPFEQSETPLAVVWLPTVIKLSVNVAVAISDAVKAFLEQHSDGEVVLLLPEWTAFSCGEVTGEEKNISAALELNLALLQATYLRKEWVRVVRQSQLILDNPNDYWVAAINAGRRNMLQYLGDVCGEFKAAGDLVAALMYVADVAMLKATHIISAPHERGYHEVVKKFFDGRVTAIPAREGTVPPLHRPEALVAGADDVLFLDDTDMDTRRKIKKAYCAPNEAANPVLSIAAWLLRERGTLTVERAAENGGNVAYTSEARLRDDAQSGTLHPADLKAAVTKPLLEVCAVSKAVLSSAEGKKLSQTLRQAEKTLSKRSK
Kind of test: Trypanosoma cruzi tyrosyl tRNA synthetase (TcYRS) _High Tyrosine SOP. Further: in the data most compounds retested in dose-response had high values. Particulars: 30 µM. In kind it is functional.

Test [7] addresses T4, Tyrosyl-tRNA synthetase, putative (Trypanosoma cruzi (strain CL Brener)). Description: Trypanosoma cruzi tyrosyl tRNA synthetase (TcYRS) SOP. Particulars: 30 µM. The class given is functional.
Test [8] addresses Chromo domain-containing protein 1 (Saccharomyces cerevisiae (strain ATCC 204508 / S288c) (Baker's yeast)) (UniProt P32657). Kind of test: ScCHD-1 Enzyme Inhibition Assay. Further: in the data most compounds retested in dose-response had high values. The class given is functional. The conditions noted are these: 30 µM.

For some assays here: Results with a measured potency or affinity are listed apart.

Chain of Protein translocase subunit SecA (Escherichia coli (strain K12)) (P10408 whole entry): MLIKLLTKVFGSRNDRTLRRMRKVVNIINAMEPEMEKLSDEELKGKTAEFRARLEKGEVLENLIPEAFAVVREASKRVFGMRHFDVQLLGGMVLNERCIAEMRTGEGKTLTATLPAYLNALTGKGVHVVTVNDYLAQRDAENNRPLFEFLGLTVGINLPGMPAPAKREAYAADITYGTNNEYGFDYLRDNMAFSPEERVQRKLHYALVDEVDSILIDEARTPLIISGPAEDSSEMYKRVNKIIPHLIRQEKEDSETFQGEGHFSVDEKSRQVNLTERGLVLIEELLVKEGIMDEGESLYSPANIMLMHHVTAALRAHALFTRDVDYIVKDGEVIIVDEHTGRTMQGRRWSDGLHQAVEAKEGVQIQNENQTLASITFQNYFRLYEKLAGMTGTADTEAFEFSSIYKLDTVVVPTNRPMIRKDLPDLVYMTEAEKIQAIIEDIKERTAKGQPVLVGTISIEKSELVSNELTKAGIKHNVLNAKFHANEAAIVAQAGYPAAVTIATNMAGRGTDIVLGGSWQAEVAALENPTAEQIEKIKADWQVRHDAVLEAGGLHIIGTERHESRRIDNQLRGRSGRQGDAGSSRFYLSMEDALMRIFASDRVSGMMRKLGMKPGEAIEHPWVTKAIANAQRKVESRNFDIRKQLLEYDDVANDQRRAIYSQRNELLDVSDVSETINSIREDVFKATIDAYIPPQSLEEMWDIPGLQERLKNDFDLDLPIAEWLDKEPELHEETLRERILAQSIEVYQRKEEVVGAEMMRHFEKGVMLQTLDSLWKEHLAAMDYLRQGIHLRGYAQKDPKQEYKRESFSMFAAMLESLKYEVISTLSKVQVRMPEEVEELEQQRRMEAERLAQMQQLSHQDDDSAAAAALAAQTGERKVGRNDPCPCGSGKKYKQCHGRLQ
Chain of Chromo domain-containing protein 1 (Saccharomyces cerevisiae (strain ATCC 204508 / S288c) (Baker's yeast)) (P32657 whole entry, the tested form may be a part): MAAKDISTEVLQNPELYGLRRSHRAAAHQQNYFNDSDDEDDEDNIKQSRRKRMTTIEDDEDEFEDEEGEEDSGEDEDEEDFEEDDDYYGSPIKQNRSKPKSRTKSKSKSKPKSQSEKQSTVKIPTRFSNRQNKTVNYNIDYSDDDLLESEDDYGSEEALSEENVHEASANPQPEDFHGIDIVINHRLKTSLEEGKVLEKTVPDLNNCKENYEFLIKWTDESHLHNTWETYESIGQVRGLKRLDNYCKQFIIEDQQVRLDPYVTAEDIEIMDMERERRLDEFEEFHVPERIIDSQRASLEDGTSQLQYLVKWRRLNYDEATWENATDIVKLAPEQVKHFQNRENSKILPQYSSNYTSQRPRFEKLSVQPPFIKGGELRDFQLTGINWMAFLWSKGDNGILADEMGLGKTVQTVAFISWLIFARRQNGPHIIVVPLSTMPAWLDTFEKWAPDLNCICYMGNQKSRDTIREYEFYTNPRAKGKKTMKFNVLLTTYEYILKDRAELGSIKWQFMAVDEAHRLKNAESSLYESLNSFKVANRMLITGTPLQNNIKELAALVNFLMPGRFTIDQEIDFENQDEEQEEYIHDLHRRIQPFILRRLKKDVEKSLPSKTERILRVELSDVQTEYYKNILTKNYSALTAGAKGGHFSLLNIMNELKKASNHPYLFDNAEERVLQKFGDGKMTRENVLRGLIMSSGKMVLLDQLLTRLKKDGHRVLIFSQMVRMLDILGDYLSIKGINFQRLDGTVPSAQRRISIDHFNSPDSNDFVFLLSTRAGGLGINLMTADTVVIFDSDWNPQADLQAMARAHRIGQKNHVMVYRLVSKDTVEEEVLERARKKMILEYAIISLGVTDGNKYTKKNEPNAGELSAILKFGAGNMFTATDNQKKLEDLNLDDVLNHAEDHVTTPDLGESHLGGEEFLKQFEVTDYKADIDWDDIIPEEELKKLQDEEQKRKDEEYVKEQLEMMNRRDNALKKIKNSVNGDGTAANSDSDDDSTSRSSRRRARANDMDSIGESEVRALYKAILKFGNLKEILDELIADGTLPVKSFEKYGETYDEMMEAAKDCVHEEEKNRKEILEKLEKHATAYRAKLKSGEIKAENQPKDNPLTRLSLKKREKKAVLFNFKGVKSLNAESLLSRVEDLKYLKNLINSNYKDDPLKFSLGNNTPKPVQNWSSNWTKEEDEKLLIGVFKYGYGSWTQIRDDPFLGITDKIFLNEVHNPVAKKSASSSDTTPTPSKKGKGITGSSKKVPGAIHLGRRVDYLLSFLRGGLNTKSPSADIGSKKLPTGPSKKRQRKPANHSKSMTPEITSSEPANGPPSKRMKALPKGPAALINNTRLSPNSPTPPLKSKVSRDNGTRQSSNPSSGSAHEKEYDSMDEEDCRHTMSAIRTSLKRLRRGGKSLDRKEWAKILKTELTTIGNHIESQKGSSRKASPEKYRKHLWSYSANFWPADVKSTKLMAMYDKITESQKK

Take `Cc1cnc(CN(C)C2CCN(CCc3cnn(C)c3)C2)o1` (stereo not given): the Percent Effect in test [1] was -3.84%; in test [2], 0%; in test [3], 0.368%; with Trypanosoma cruzi, -1%; in test [4] it was 2.66%; in test [5] it was 3.65%. For the same compound, the Percent Effect was 2.79% in the test listed under Homo sapiens, 4.74% in [6], 5.13% in test [7] and -8.2% in test [8].
On to `CC(=O)c1sc(Nc2ccc(Cl)cn2)nc1C`, for which the Percent Effect in test [1] is -2.68%; in test [2], 24.7%; in test [3] it was 1.41%; in the test on Trypanosoma cruzi it was 1.13%; in [4], 0.913%; in test [5], 12.6%. In addition, the Percent Effect in the test listed under Homo sapiens was 24.7%; in test [6] it was 2.9%; in test [7], -37.5%; in test [8], -10.7%.
Take `c1csc(CN2CCOCC3(CCN(C4CCOCC4)C3)C2)n1` (stereo not given): the Percent Effect in test [1] is -5.6%; in test [2], 6.49%; in test [3], -3.43%; with Trypanosoma cruzi, -4.77%; in test [4], -5.67%; in test [5], 16.9%. Moreover, the Percent Effect in the test listed under Homo sapiens is -1.84%; in test [6] it was 2.63%; in [7] it was -2.56%; in [8] it was -0.251%.
As for `COC(=O)Cn1c(=O)nc2n1C(=O)N(c1ccc(Cl)cc1)C2`, the Percent Effect in [1] was -4.67%; in test [2], 2.7%; in [3] it was 8.46%; in the test with Trypanosoma cruzi, -8.83%; in test [4], -2.45%; in [5], 10.4%. Also, the Percent Effect is -2.27% in the test listed under Homo sapiens, 0.532% in [6], 2.44% in test [7] and -2.66% in test [8].
As for `Cc1cnn(CC2CN(CC(=O)NCc3ccccn3)CCO2)c1` (stereo not given), the Percent Effect in test [1] was -3.5%; in [2] it was 8%; in [3], 4.57%; with Trypanosoma cruzi, 4.62%; in test [4], -4.88%; in test [5], 5.17%. Moreover, the Percent Effect in the test listed under Homo sapiens is 2.48%; in test [6], 3.68%; in [7], 10.3%; in test [8], -8.5%.
For the compound `Cc1cc(NCc2cc3n(n2)CCCN(S(C)(=O)=O)C3)ncn1`, the Percent Effect was -8.82% in test [1]; 2.7% in test [2]; 4.07% in test [3]; 3.59% with Trypanosoma cruzi; 5.94% in test [4]; 4.97% in test [5]. Further, the Percent Effect in the test filed under Homo sapiens came to 0.911%; in test [6], 3.72%; in test [7] it was 12.2%; in [8], 0.638%.
Regarding `CCn1ncc(Br)c1CN(C)S(=O)(=O)c1ccc(C)cc1`, the Percent Effect in test [1] is 0.567%; in test [2], 6.67%; in test [3], -0.565%; with Trypanosoma cruzi it was 3.35%; in test [4] it was 6.2%; in test [5] it was 15.3%. In addition, the Percent Effect in the test listed under Homo sapiens is 14%; in test [6], 4.23%; in [7], 10%; in test [8], -22%.
Take `Cc1noc(C)c1CN(C)CCC(=O)N1CCc2sccc2C1`: the Percent Effect in [1] is -4.9%; in test [2], 0%; in test [3] it was 7.48%; with Trypanosoma cruzi, -1%; in test [4] it was 0.444%; in test [5] it was 8.74%. Moreover, the Percent Effect in the test filed under Homo sapiens is 17.8%; in test [6], 4.74%; in [7], 5.13%; in [8], -7.86%.
Take `O=C1CCCN1Cc1nnc2n1CCN(Cc1ccoc1)CC2`: the Percent Effect in [1] is -6.7%; in test [2], 9.09%; in [3], -2.11%; with Trypanosoma cruzi, -3.94%; in [4] it was 1.83%; in [5] it was 0.601%. Also, the Percent Effect is 26.1% in the test filed under Homo sapiens, -1.93% in test [6], -2.5% in test [7] and -3.88% in test [8].
Turning to `CCCn1ccc(C(=O)N2CCOC(c3nc(-c4cccs4)no3)C2)n1` (stereo not given), the Percent Effect in [1] was -2.75%; in [2], 6.67%; in [3] it was 6.13%; with Trypanosoma cruzi, -1.18%; in [4], 0%; in [5] it was 4.76%. For the same compound, the Percent Effect in the test listed under Homo sapiens was 1.83%; in test [6] it was 5.29%; in [7] it was 17.5%; in [8] it was -17.3%.
On to `O=C(NCCCN1CCc2ccccc2C1)c1cccnc1O`, for which the Percent Effect in test [1] was -1.75%; in test [2] it was 10.7%; in [3] it was 3.3%; with Trypanosoma cruzi, -0.803%; in test [4], 2.22%; in test [5], 2.8%. Besides, the Percent Effect is 4.99% in the test filed under Homo sapiens, 2.63% in [6], 10.3% in test [7] and -11.3% in test [8].
